Results from PubChem BioAssay (NCI).
This is part of a sample that, as a whole, favours compounds with a hit. Of some 83,000 tested, about 20% had one in any assay.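 How to read the values: 0–100, growth inhibition (40 = 60% inhibited); 0, no net growth; -100 to 0, cell death (-40 = 40% of starting cells died; -100 = all dead).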 Activity calls are given as the source filed them. Rule for the calls: active = growth percent below 10; inactive = the rest.

What follows are compounds tested on MDA-MB-468 breast (assay: NCI-60 one-dose screen, 48 h (100 = growth as untreated, 0 = no growth, -100 = all killed)). Settings: 10 µM unless noted.

Compound | growth
COc1ccc(C(=O)Cn2cnc3c(Nc4cc(C(=O)Nc5ccc(N6CCN(CCO)CC6)cc5)ccc4C)ncnc32)cc1 | 114% (inactive)
CC(=O)NCC1c2c(n(C)c3c(Cl)c(Cl)ccc23)C(=O)NC1(C)C (stereo not drawn) | 109% (inactive)
Cc1cc(N2CCCC2)nc(N(CCCNc2ccnc3cc(Cl)ccc23)Cc2ccc3c(c2)OCO3)n1 | -47.4% (active)
